High-throughput results: PubChem BioAssay, National Center for Advancing Translational Sciences (NCATS)
Only some compounds are listed: those with a hit (about 2.4% of all), similar ones and a draw of the others.
Pol kappa inh = inhibitors of human DNA polymerase kappa; Q9UBT6; purified Pol kappa, fluorescent DNA synthesis assay, 10 min; Potency, µM (titrated, usually from 107 µM), inactives show at the highest dose activity, negative = inhibition, usual class: inhibitors; hit rate 0.53% among 400,000; further: on the % scale 0 is the no-effect control and ±100 the full control effect
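Pol kappa 10 nM + cpd, 15 min RT; start w/ substrate 50 nM final; fluorescence kinetic read, 0 and 10 min. Neg ctrl: buffer, no enzyme.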
POLH inh = blocks human DNA polymerase eta activity; AID 588591; recombinant Pol eta, fluorescent DNA replication assay; hit rate 1.2% among 390,000; Potency, µM (doses to about 114 µM), without a hit: top-dose activity change, negative = inhibition, most hits filed as inhibitors; Q9Y253; further: on the % scale 0 is the no-effect control and ±100 the full control effect
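Pol eta (10 nM) was preincubated with compounds for 15 min at room temperature, after which fluorescent replication substrate (50 nM final) was added to start the reaction. Fluorescence was read kinetically at 0 and 10 min.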
APEX1 inh = inhibitors of human APE1 endonuclease; recombinant APE1, TAMRA/BHQ-2 abasic DNA cleavage fluorescence; Potency, µM (top dose mostly 65.8 µM), for the others: at the top dose activity change, negative = inhibition, most hits filed as inhibitors; hit rate 0.35% among 350,000; AID 2517;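 further: plate controls were vehicle for no effect and reference inhibitor for full effect; nearly all actives have a fitted effect of over 55% in size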
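Compound pre-exposure to 0.75 nM APE1, 15 min at ambient temperature. Reaction initiated with 50 nM TAMRA/BHQ-2 THF substrate, read immediately in kinetic mode, 525 nm excitation, 598 nm emission.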
GLS inh = inhibitors of human glutaminase (GLS); GLS enzymatic activity, qHTS titration; Potency, µM (titrated, usually from 45.5 µM), for the others: top-dose activity change, negative = inhibition, hits mostly inhibitors; O94925; hit rate 0.21% among 410,000; further: on the % scale 0 is the no-effect control and ±100 the full control effect
Target sequence (O94925 whole entry, looked up): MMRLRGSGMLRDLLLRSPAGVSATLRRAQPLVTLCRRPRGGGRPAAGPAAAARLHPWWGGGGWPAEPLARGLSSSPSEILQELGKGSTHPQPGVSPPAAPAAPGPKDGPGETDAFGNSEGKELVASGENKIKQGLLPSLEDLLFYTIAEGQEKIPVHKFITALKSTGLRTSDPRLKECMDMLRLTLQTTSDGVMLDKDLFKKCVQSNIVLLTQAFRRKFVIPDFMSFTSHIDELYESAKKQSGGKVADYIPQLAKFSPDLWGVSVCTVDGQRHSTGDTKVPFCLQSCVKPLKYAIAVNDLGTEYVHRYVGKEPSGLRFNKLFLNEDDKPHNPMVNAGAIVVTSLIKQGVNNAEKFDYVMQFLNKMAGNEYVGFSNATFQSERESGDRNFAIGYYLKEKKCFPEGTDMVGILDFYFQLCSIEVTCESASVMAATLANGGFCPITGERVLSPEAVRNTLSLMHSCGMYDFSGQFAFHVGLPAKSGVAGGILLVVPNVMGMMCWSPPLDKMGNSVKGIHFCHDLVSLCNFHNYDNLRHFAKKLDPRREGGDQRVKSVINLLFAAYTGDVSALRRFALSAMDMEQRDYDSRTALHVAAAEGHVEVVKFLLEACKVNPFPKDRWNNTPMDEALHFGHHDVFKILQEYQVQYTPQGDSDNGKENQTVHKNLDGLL
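hKGA; 45 mM KH2PO4 pH 8.2 + 0.02% Tween-20; cpd via pin tool; 1 mM Gln soln; GluOx/HRP/Amplex Red; RT 30 min; fluor. t0 & final.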
Pol beta inh = DNA polymerase beta (human) inhibition; P06746; Pol beta primer extension/strand displacement, fluorescence kinetic; Potency, µM (titrated, usually from 114 µM), inactives show at the highest dose activity change, negative = inhibition, most hits filed as inhibitors; hit rate 1.3% among 340,000; further: on the % scale 0 is the no-effect control and ±100 the full control effect
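Human Pol beta at 10 nM; strand-displacement substrate 50 nM final. Compound exposure 15 min at room temperature before start, reaction 10 min at room temperature.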
POLI inh = inhibitors of human DNA polymerase iota | Q9UNA4 | Pol iota fluorescent replication assay, 10 min | Potency, µM (doses to about 115 µM), inactives show top-dose activity, negative = inhibition, actives largely listed as inhibitors | hit rate 1% among 390,000
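Fluorescent replication assay read twice, at 0 min and 10 min after adding 50 nM (final) substrate. Enzyme (10 nM) and compounds were first incubated 15 min at room temperature; enzyme-free buffer wells were negative controls.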
The depositor's hits bear a star; ? = inconclusive; . = not tested or not shown; ! = not active in a repeat; [ ] = remark or other dose. The call rests on the fitted dose curve; in most records, active means well fitted curve in the direction sought with a large enough effect; inconclusive means small, poorly fitted or top-dose-only effect, or another doubt; inactive means no such curve, though single readings can be large; an effect the other way counts as inactive or inconclusive. Potency means the concentration at half of the fitted maximal effect.

SMILES	Pol kappa inh	POLH inh	APEX1 inh	GLS inh	Pol beta inh	POLI inh
O=C(O[C@@H]1Cc2c(O)cc(O)cc2O[C@@H]1c1cc(O)c(O)c(O)c1)c1cc(O)c(O)c(O)c1	.	.	0.89µM*	.	0.45µM*	.
COc1ccc(-n2c(/C=C3\C(=O)Nc4ccccc43)nc3ccccc3c2=O)cc1	-8%	-12%	19%	-11%	15%	?
Cn1c(O)c(/C=C/C=Nc2ccccc2)c(=O)n(C)c1=S	?	?	4%	-3%	25µM*	79µM*
CC/C(=N\Nc1ccccc1)c1c(O)n(-c2ccc(OC)cc2)c(=O)[nH]c1=O	0%	-8%	2%	10µM*	0%	137%
Cc1cccn2c(=O)c(/C=C(\C#N)c3nc4ccccc4s3)c(Oc3ccc(F)cc3)nc12	-4%	79µM*	.	16%	?	?
COc1cc(/C=C2\C(=O)NC(=O)N(CCc3ccc(F)cc3)C2=O)ccc1O	-20%	-1%	-6%	7%	0%	?
COc1cccc(N=Nc2c(O)[nH]c(=S)[nH]c2=O)c1	0%	-10%	-1%	-1%	1%	?
Cc1ccc(N2C(=O)NC(=O)/C(=C\c3cn(CC(=O)O)c4ccccc34)C2=O)cc1	-3%	?	50%	6%	0%	32µM*
NS(=O)(=O)c1ccc(Cl)c(S(N)(=O)=O)c1	-1%	-8%	.	5%	.	56%
COc1ccc(CN2C(=O)NC(=O)/C(=C/c3ccc(OC)c(OC)c3OC)C2=O)cc1	-5%	-9%	-16%	0%	20%	34%
CCOc1ccc(/C=C2/C(=O)NC(=O)N(CCc3ccc(F)cc3)C2=O)cc1	-8%	-6%	7%	1%	-6%	-10%
CCn1c(=S)sc2c(=O)[nH]c(SCC(=O)Nc3cc(OC)ccc3OC)nc21	-17%	50µM*	-8%	3%	0%	?
O=C(Cn1cc(C(=O)c2ccccc2)c2ccccc21)Nc1ccc(Br)cc1	7%	5%	.	1%	16%	20%
C=CC(=O)OCCN(C)C	.	.	-1%	.	.	.
COC(=O)Cn1cc(/C=C2\C(=O)NC(=O)N(c3ccccc3)C2=O)c2ccccc21	-3%	-3%	17%	1%	5%	?
COc1ccc2nc3c(C)n(C)ccc-3c2c1	-4%	-3%	.	3%	.	-5%
CN1CCC(N(C)c2nc(-c3ccc([N+](=O)[O-])cc3)nc3ccccc23)CC1	-28%	-23%	-8%	-2%	11µM*	?
CCCN1CCc2cc(O)cc3c2[C@H]1Cc1ccc(O)c(O)c1-3	-10%[60.1 µM]	-8%	.	19%	.	14µM*
O=c1c2ccccc2nc(CSc2ncnc3nc[nH]c23)n1-c1ccccc1Cl	-12%	-2%	-3%	2%	40µM*	-16%
O=c1[nH]c(=O)n(-c2ccc(F)cc2)c(O)c1/C=C1\C=Nc2ccccc21	?	89µM*	9%	0%	17%	7.9µM*
CCCCCC[C@H]1C(=O)O[C@H](C)[C@H](NC(=O)c2cccc(NC=O)c2O)C(=O)O[C@@H](C)[C@@H]1OC(=O)CC(C)C	-13%[19.4 µM]	.	7%	.	.	.
CCOc1ccc(NC(=O)c2ccc(NC(=O)COC(=O)Cc3ccccc3)cc2)cc1	-9%	-14%	-1%	-1%	22µM*	?
Cc1cccc(N2C(=O)NC(=O)/C(=C/c3cc4c(cc3[N+](=O)[O-])OCO4)C2=O)c1	89µM*	-9%	1%	-41%	0%	?
N#CC12CC(=O)N1Cc1cnnn1-c1ccccc12 (centres undefined)	.	.	.	2%	.	.
C[C@@H](Cc1ccc(OCC(=O)O)cc1)NC[C@H](O)c1cccc(Cl)c1	-6%[19.4 µM]	.	11%	.	.	.
SMILES	Pol kappa inh	POLH inh	APEX1 inh	GLS inh	Pol beta inh	POLI inh
CCc1ccc(CN2CCCC(C(=O)c3sccc3C)C2)o1 (centres undefined)	13%	-6%	-3%	-5%	-2%	21%
CC1=CC(=O)c2c(O)cccc2C1=O	10µM*!	.	?	.	.	.
O=C1NC(=O)N(CCC2=CCCCC2)C(=O)/C1=C/c1ccc(O)cc1	-3%	-25%	?	15%	2%	-20%
COc1ccc(OC)c(C(O)C(C)N)c1 (centres undefined)	-8%[60.1 µM]	-14%	5%	0%	11%	21%
CN(C)[C@@H]1C(=O)C(C(N)=O)=C(O)[C@@]2(O)C(=O)C3=C(O)c4c(O)ccc(Cl)c4[C@@](C)(O)C3C[C@@H]12 (some centres undefined)	79µM*	-13%	-3%	16%	?	?
CN1C(=O)/C(=C\c2ccc(Br)s2)C(=O)NC1=S	-29%	?	-10%	?	?	?
Cc1cc(C=C2C(=O)NC(=O)NC2=O)c(C)n1-c1ccc2c(c1)OCO2	-15%	32µM*	0%	-4%	-10%	18µM*
CN1CCN(C2=Nc3cc(Cl)ccc3Nc3ccccc32)CC1	-6%[60.1 µM]	-12%	8%	28%	?	79µM*!
O=c1c2ccccc2nc(/C=C/c2ccc(O)c(O)c2)n1-c1ccccc1	-19%	18µM*	18%	?	?	?
COc1ccc2c3c1OC1CC(O)C=CC31CCN(C)C2 (centres undefined)	-4%	-5%	-6%	8%	?	37%
COc1cc(/C=C/c2nc3ccccc3c(=O)n2-c2ccccc2O)ccc1O	-5%	-25%	1%	?	-5%	118%
C[C@H](N)Cc1ccccc1	4%[19.4 µM]	.	.	5%	.	.
Cc1ccccc1-n1c(O)c(/C=C/C=Nc2ccccc2)c(=O)[nH]c1=O	-14%	?	-11%	-3%	-3%	79µM*
Cc1nc(C(=O)O)nn1-c1ccc([N+](=O)[O-])cc1	2%	-3%	?	-11%	36%	74%
O=[N+]([O-])c1ccc(NCc2ccccc2)c2nonc12	-26%	-25%	-3%	-3%	1%	32µM*
COc1cc(/C=C/c2nc3ccccc3c(=O)n2-c2cccc(O)c2)ccc1O	?	?	?	-19%	?	18µM*
COC1C(OC(=O)c2ccc(C)[nH]2)C(O)C(Oc2ccc3c(O)c(NC(=O)c4ccc(O)c(CC=C(C)C)c4)c(=O)oc3c2Cl)OC1(C)C (centres undefined)	-17%	?	4%	?	45µM*	-22%
O=c1c2ccccc2nc(/C=C/c2ccccc2)n1-c1ccc(O)cc1	-5%	-11%	-5%	-5%	12%	50%
S=c1[nH]nc(-c2ccco2)n1Cc1ccccc1	-1%	-8%	9%	?	32µM*	21%
